Consider ten compounds from ChEMBL document CHEMBL3988442, “University of Dundee, Small-Polar-MMV Screening Library” (2021).

Parameters in all cases: scale not given: direction of the effect not stated beside the values
Experiment [1] has as its target Protein translocase subunit SecA (Escherichia coli (strain K12)) (UniProt P10408). As to the kind of experiment: Assay to Identify E. coli SecA ATPase Inhibitors. It is filed as functional. Conditions: 30 µM.
In experiment [2] the target is T1, Ubiquitin-activating enzyme e1, putative (Leishmania donovani (strain BPK282A1)) (UniProt E9BSI1).
T1 sequence (whole entry): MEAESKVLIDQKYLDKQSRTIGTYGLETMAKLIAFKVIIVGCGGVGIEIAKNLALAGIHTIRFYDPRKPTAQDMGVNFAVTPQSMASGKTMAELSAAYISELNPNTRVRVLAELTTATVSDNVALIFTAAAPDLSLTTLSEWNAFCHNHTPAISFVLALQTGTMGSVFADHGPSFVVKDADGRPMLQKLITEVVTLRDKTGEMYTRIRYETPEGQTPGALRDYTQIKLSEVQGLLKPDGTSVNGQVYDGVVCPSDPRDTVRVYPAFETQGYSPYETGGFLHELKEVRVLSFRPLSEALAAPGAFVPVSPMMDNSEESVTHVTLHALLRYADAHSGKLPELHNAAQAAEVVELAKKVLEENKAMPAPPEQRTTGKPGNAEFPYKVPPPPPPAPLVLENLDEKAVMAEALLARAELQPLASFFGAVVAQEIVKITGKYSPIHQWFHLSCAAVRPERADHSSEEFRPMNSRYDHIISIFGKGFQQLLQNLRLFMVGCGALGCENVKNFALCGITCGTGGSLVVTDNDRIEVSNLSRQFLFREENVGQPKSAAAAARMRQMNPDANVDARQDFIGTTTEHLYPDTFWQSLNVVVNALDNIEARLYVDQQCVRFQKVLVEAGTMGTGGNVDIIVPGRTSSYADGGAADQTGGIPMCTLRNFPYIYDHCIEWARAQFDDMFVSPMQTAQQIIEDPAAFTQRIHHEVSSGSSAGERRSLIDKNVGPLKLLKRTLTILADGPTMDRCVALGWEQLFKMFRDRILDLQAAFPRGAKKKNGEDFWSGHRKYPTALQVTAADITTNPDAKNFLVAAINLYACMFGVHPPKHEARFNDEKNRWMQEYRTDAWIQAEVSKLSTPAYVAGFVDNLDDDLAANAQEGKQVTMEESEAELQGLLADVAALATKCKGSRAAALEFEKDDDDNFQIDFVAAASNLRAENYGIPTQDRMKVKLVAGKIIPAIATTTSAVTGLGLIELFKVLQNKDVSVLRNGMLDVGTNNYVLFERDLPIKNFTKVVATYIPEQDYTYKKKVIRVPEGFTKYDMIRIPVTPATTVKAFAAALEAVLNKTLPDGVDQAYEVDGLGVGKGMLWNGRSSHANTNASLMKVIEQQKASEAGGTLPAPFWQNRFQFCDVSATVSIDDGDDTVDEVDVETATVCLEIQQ
The experiment can be described thus: Leishmania donovani Ubiquitin Activating Enzyme (LdE1). It is filed as functional. Conditions: 30 µM.

The target in experiment [3] is AMP-activated protein kinase, AMPK (Homo sapiens) (UniProt P54646+O43741+P54619+Q9UGJ0+Q9Y478+Q13131+Q9UGI9). As to the kind of experiment: AMP-dependent Kinase enzyme assay. An in vitro enzyme assay that detects ADP turnover that is directly proportional to AMPK activity. This uses naive AMPK that is activated during the assay with MK-8722. The format is functional. Conditions: 30 µM.

Experiment [4] concerns the target Sialic acid-binding Ig-like lectin 9 (Homo sapiens) (UniProt Q9Y336). As to the kind of experiment: Hs-Siglec9 ALPHAscreen SOP 20170721. Conditions: 10 µM.
The next experiment deals with Trypanosoma cruzi. The experiment can be described thus: Trypanosoma cruzi phosphomannomutase and mannose-1-phosphate guanylyltransferase assay. The format is functional. As to conditions: 10 µM.
The target in experiment [5] is T2, Arginase-2, mitochondrial (Homo sapiens) (UniProt P78540).
T2 sequence (whole entry): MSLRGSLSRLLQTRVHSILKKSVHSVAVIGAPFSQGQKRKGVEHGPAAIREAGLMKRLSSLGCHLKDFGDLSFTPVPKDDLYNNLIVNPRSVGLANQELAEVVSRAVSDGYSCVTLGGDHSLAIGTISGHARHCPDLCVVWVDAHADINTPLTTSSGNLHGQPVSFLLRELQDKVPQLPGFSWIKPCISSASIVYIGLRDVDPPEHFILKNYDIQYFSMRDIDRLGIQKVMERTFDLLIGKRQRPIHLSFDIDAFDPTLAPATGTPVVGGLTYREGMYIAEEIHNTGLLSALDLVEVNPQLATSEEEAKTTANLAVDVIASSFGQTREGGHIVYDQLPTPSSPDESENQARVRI
The experiment can be described thus: in vitro enzyme assay to detect the production of urea directly proportional to the activity of Arginase II. Further: in the data most compounds retested in dose-response had high values. It is filed as functional. As to conditions: 33.3 µM.

In experiment [6] the target is T3, Proteasome subunit beta (Trypanosoma cruzi) (UniProt O96673).
T3 sequence (whole entry): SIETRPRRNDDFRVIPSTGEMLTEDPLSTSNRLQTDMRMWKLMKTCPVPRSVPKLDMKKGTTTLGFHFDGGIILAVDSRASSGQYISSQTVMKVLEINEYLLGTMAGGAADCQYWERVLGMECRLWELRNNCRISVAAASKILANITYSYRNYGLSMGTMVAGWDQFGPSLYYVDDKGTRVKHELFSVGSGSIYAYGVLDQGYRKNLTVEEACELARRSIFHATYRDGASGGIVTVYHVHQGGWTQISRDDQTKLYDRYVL
As to the kind of experiment: Trypanosoma cruzi proteasome chymotrypsin-like activity (TcProtChymo) assay. Further: in the data most compounds retested in dose-response had high values. The format is functional. As to conditions: 9.37 µM.

For another experiment, the species on record is Homo sapiens. The experiment can be described thus: To identify inhibition of the IFN signalling (Jak-Stat) pathway via expression of an eGFP reporter gene under the control of an IFN-stimulated response element (ISRE) containing MxA promoter. It is filed as functional. Conditions: 30 µM.
Experiment [7] addresses T4, Tyrosyl-tRNA synthetase, putative (Trypanosoma cruzi (strain CL Brener)) (UniProt Q4DSP6).
T4 sequence (whole entry): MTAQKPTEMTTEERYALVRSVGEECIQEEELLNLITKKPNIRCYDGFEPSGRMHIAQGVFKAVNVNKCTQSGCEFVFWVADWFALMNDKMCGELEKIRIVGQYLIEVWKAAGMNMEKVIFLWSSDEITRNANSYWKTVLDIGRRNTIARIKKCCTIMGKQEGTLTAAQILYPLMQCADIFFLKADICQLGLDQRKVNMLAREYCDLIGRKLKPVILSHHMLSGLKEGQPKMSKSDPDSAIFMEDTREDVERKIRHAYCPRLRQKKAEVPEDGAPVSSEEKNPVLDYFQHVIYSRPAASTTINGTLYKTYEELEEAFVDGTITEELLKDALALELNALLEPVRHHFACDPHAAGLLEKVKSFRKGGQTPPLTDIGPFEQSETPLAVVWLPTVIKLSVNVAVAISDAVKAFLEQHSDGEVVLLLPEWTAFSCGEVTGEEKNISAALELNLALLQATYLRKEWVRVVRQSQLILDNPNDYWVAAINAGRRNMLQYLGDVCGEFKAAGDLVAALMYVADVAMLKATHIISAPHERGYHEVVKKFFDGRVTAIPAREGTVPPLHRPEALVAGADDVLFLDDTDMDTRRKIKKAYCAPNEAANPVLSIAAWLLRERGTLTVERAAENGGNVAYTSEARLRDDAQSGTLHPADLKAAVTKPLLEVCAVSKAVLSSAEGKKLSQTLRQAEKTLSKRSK
As to the kind of experiment: Trypanosoma cruzi tyrosyl tRNA synthetase (TcYRS) _High Tyrosine SOP. Further: in the data most compounds retested in dose-response had high values. The format is functional. As to conditions: 30 µM.

Experiment [8] deals with T4, Tyrosyl-tRNA synthetase, putative (Trypanosoma cruzi (strain CL Brener)). As to the kind of experiment: Trypanosoma cruzi tyrosyl tRNA synthetase (TcYRS) SOP. It is filed as functional. Conditions: 30 µM.
Experiment [9] has as its target Chromo domain-containing protein 1 (Saccharomyces cerevisiae (strain ATCC 204508 / S288c) (Baker's yeast)) (UniProt P32657). The experiment can be described thus: ScCHD-1 Enzyme Inhibition Assay. Further: in the data most compounds retested in dose-response had high values. The format is functional. Conditions: 30 µM.

For some assays here: Potency and affinity values are given separately.

Chromo domain-containing protein 1 (Saccharomyces cerevisiae (strain ATCC 204508 / S288c) (Baker's yeast)), sequence (P32657 whole entry, the tested form may be a part): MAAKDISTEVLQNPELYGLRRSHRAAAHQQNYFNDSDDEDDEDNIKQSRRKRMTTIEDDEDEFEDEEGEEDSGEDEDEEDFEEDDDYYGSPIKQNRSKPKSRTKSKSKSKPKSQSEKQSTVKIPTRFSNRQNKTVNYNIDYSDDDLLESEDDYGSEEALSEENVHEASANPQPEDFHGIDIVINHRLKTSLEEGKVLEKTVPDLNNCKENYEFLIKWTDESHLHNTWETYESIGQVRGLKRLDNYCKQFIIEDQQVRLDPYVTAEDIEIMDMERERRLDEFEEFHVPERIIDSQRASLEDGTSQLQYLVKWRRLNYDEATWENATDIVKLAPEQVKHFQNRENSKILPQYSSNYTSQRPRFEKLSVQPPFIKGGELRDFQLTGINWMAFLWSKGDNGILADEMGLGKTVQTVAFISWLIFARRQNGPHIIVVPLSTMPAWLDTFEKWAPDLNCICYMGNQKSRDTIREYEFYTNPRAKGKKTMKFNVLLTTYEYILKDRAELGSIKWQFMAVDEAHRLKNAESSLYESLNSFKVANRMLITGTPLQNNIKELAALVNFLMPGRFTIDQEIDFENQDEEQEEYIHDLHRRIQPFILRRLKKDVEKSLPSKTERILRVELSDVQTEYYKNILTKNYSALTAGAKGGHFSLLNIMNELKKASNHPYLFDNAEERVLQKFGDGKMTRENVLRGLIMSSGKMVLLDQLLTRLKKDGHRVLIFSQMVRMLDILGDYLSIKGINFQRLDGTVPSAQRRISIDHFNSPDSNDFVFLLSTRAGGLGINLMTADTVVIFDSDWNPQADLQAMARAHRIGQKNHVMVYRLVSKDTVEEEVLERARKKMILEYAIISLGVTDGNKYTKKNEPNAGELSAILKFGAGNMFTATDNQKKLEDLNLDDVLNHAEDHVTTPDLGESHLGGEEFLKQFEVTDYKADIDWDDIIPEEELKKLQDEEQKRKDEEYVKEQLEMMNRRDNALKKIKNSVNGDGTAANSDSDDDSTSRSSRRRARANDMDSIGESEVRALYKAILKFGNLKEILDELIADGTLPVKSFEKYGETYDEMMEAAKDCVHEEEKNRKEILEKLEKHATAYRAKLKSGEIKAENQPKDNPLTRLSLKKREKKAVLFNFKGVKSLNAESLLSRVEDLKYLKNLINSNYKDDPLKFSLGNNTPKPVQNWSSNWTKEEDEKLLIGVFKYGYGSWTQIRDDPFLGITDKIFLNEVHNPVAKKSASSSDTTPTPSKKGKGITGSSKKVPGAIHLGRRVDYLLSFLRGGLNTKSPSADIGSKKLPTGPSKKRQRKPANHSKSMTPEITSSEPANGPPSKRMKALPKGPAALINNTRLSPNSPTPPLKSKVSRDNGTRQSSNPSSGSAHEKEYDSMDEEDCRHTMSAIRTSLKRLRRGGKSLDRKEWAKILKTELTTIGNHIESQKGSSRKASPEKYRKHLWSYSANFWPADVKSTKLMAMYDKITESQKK
Sialic acid-binding Ig-like lectin 9 (Homo sapiens), sequence (Q9Y336 whole entry): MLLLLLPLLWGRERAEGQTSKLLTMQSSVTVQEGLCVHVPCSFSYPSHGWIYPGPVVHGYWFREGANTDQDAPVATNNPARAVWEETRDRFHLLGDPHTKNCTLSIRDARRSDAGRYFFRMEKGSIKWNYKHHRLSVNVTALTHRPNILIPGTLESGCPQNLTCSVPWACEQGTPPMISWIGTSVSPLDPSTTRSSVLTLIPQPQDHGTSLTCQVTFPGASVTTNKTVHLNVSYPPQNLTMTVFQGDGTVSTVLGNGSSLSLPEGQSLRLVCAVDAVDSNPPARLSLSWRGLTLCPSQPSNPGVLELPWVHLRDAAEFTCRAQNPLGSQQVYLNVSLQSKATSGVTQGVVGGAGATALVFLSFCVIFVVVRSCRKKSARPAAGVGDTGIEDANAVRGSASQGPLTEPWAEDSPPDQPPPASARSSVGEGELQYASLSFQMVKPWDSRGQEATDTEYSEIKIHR
Protein translocase subunit SecA (Escherichia coli (strain K12)), sequence (P10408 whole entry): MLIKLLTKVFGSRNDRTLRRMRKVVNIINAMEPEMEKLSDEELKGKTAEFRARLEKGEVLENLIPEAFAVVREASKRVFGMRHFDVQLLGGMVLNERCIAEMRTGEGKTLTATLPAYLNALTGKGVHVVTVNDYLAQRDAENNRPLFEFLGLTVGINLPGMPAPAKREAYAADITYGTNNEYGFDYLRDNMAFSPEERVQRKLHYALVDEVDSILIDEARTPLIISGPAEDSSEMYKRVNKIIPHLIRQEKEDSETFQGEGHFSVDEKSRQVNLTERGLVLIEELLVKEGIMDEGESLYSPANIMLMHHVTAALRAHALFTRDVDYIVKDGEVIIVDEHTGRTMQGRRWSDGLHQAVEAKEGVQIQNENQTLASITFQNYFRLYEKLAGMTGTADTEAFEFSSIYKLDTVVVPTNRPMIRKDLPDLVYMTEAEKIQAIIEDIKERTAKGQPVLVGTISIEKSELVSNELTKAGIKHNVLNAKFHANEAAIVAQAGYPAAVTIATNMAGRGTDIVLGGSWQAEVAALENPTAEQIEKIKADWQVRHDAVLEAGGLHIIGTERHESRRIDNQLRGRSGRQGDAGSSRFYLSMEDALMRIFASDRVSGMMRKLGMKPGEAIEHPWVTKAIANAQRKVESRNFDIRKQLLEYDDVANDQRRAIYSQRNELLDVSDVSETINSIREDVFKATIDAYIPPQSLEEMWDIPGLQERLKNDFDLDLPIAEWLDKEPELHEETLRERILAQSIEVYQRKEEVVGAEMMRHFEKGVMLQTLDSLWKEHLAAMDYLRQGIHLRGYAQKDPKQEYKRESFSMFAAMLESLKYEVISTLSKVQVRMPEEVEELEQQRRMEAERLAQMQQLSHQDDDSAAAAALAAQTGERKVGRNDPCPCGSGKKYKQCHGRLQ

In the case of `COc1cccc(C2CCCN2Cc2nc3c(cnn3C)c(=O)[nH]2)c1` (stereo not given), the Percent Effect is -0.893% in experiment [1]; 22.8% in experiment [2]; 2.53% in [3]; -5.13% in experiment [4]; 0.661% with Trypanosoma cruzi; 3.8% in experiment [5]. Further, the Percent Effect is 14.2% in [6]; 17.2% in the experiment listed under Homo sapiens; 6.4% in experiment [7]; 24.1% in experiment [8]; -5.39% in experiment [9].
In the case of `CCn1ccnc1CN1CCOC(CNc2cccnn2)C1` (stereo not given), the Percent Effect in experiment [1] was -0.964%; in experiment [2], 18.2%; in [3] it was -6.06%; in experiment [4] it was 5.48%; with Trypanosoma cruzi, 1.5%; in experiment [5], 2.85%. In addition, the Percent Effect in [6] was 16.4%; in the experiment listed under Homo sapiens, 17.5%; in [7], 4.85%; in experiment [8], 19.5%; in experiment [9] it was -8.74%.
Turning to `COc1cc(C)ccc1OCCC(=O)N1CCCC1Cn1cccn1` (stereo not given), the Percent Effect was -6.85% in experiment [1]; 15.8% in experiment [2]; -7.6% in experiment [3]; 14.4% in [4]; 3.64% in the experiment with Trypanosoma cruzi; -1.44% in experiment [5]. Further, the Percent Effect in experiment [6] is 0.254%; in the experiment filed under Homo sapiens, 1.25%; in [7] it was 5.42%; in experiment [8], 13.6%; in experiment [9], -6.6%.
For the compound `CC(C)n1c(=O)nc2n1C(=O)N(c1ccccc1)C2`, the Percent Effect in [1] is -3.47%; in experiment [2], 18.4%; in experiment [3], -0.93%; in [4] it was -3.33%; in the experiment with Trypanosoma cruzi, 0.682%; in [5], -4.73%. Further, the Percent Effect was 14.7% in [6]; -2.62% in the experiment filed under Homo sapiens; 6.38% in experiment [7]; 18.2% in experiment [8]; -9.74% in experiment [9].
For `Cn1cccc1C(=O)N1CCN(CC2CC2)c2ncccc2C1`, the Percent Effect in experiment [1] is -6.82%; in experiment [2], 10.7%; in experiment [3], -5.74%; in experiment [4], 2.72%; with Trypanosoma cruzi, 2.7%; in [5] it was -56.8%. For the same compound, the Percent Effect is 7.18% in experiment [6]; 3.32% in the experiment listed under Homo sapiens; 1.04% in [7]; 10% in [8]; -4.08% in [9].
Turning to `CCn1cc(NC(=O)C2CCN(CC(=O)N3CCOCC3)CC2)cn1`, the Percent Effect is -3.94% in experiment [1]; 10.5% in [2]; -3.09% in experiment [3]; 3.27% in experiment [4]; -4.01% with Trypanosoma cruzi; 1.8% in [5]. For the same compound, the Percent Effect amounted to 3.98% in experiment [6]; 3.5% in the experiment listed under Homo sapiens; 2.46% in experiment [7]; 11.1% in experiment [8]; 4.1% in experiment [9].
As to `CC(C)N(C)Cc1cnc2n1CCN(CCc1ccccc1)C2`, the Percent Effect in experiment [1] is -3.87%; in experiment [2], 5.41%; in experiment [3], 23.2%; in [4], -2.38%; in the experiment on Trypanosoma cruzi, 0.586%; in experiment [5], -2.92%. Further, the Percent Effect in [6] is 9.04%; in the experiment filed under Homo sapiens it was -8.89%; in [7], 6.93%; in [8], 8.54%; in experiment [9], 0.182%.
Regarding `Cc1noc(C(C)N2CCN(CC(=O)N3CCOCC3)CC2)n1` (stereo not given), the Percent Effect in experiment [1] was -5.15%; in experiment [2] it was 10.5%; in experiment [3], -3.04%; in experiment [4], -5.34%; in the experiment on Trypanosoma cruzi, 5.55%; in experiment [5] it was -4.73%. For the same compound, the Percent Effect in experiment [6] is -3.93%; in the experiment listed under Homo sapiens, -8.61%; in [7], 2.13%; in [8], 10.4%; in [9], -15.2%.
For the compound `COc1ccc(-n2cnnc2SCCC#N)cn1`, the Percent Effect was -2.65% in [1]; 8% in [2]; 0.911% in [3]; 11.1% in experiment [4]; 4.38% in the experiment on Trypanosoma cruzi; 18.2% in experiment [5]. Besides, the Percent Effect was 11.3% in [6]; -11.2% in the experiment filed under Homo sapiens; 6.01% in experiment [7]; 21% in [8]; -6.98% in experiment [9].
In the case of `CCOc1ccc(NC(=O)NCc2csc(NC)n2)cc1C`, the Percent Effect in experiment [1] is -1.88%; in experiment [2], 10.8%; in experiment [3] it was -11.1%; in [4], 14.3%; in the experiment with Trypanosoma cruzi, 1.95%; in experiment [5], 0.924%. For the same compound, the Percent Effect in experiment [6] is -1.26%; in the experiment listed under Homo sapiens, 19.8%; in [7], 12.9%; in experiment [8], 23.2%; in [9], -3.54%.
